{"source": "PubChem BioAssay (NCATS)", "note": "Results filed as inconclusive are left out. Activity calls are given as the source filed them. Calls come from the whole dose curve; as a rule, active = well fitted inhibition curve with a large enough effect; inconclusive = small, poorly fitted or top-dose-only effect; inactive = no such curve, though single readings can be large or run the other way. % is set by controls: 0 for no effect and ±100 for the full control effect; potency is the fitted concentration of half-maximal effect.", "data": [{"assay": "qHTS for Inhibitors of ATXN expression: Validation (AID 588378); note: nearly all actives have a fitted effect of over 75% in size", "conditions": "cell-based ATXN2 expression reporter assay, luminescence; series mostly up to 57.1 µM; activity change, negative = inhibition: at the top concentration", "from_the_text": "Spinocerebellar ataxia type 2 (SCA2) is a multisystem neurodegenerative disease caused by a dominantly-acting mutation leading to expansion of a polyQ domain in the ataxin-2 protein (ATXN2). SCA2 patients develop progressive ataxia and later lose function in other neuronal systems. Prominent parkinsonian signs develop in some patients. Similar to many neurodegenerative disorders, no symptomatic or disease-modifying treatments are known.\nThe primary objective of project is to identify compounds inhibiting ATXN2 expression and to test them for efficacy in SCA2 mouse models. To this end, in a collaboration between Dr. Daniel Scoles and scientists at NCGC, a cell-based assay adapted to high-throughput screening has been developed to screen the NIH Molecular Libraries Small Molecule Repository (MLSMR).\nNIH Chemical Genomics Center [NCGC]\nNIH Molecular Libraries Probe Centers Network [MLPCN]\nAssay Submitter (PI): Stefan Pulst and Daniel Scoles, University of Utah\n4 ul of HEK293-ATXN2-FFLuc cell suspension (TBD cells/microL in phenol-red free DMEM) are dispensed into Greiner white solid bottom 1536-well assay plates, yielding a final well density of TBD cells/well. Plates are incubated for 2 hrs at 37 degrees C in 5% humidified CO2 to allow cell attachment. Compounds are then transferred via Kalypsys pin tool equipped with 1536-pin array (10nl slotted pins, V&P Scientific, San Diego, CA). In addition, duplicate serial dilutions of the control compounds ChemBridge 5553825, a previously identified ATXN2 expression inhibitor, and a known luciferase inhibitor, are pin-transferred. After incubation at 37 degrees C in 5% humidified CO2 for 24 hrs, CellTiter-Fluor reagent (1 ul) (Promega, Madison, WI) is then added and plates are incubated for 30 minutes, before being transferred to a ViewLux high-throughput CCD imager (PerkinElmer), wherein single end-point fluorescence measurements are acquired using the 405 nm excitation/525 nm emission filter set to assess cell viability. Next, Bright-Glo luciferase substrate detection reagent (3 ul) (Promega, Madison, WI) is added to each well and incubated for an additional 5 minutes. Luminescence is then measured on the ViewLux imager equipped with a clear emission filter using a 2 sec exposure.", "values": [{"smiles": "CC(C)(C)c1o[nH]c(=O)c1CC(N)C(=O)O", "note": "(stereo not given)", "activity change, negative = inhibition": "-6.42% (inactive)"}, {"smiles": "NCCc1c[nH]c2ccc(C(N)=O)cc12", "activity change, negative = inhibition": "-9.24% (inactive)"}, {"smiles": "CN1CC[C@@]2(C)c3cc(OC(=O)Nc4ccccc4)ccc3N(C)[C@@H]12", "activity change, negative = inhibition": "-23.4% (inactive)"}, {"smiles": "OC1CCCCC1N1CCC(c2ccccc2)CC1", "note": "(stereo not given)", "activity change, negative = inhibition": "-29.2% (inactive)"}, {"smiles": "NCC(CP(=O)(O)O)c1ccc(Cl)cc1", "note": "(stereo not given)", "activity change, negative = inhibition": "17% (inactive)"}, {"smiles": "NC(Cc1cc(O)c(O)cc1O)C(=O)O", "note": "(stereo not given)", "activity change, negative = inhibition": "-12.5% (inactive)"}, {"smiles": "C/C(O)=C(\\C#N)C(=O)Nc1cc(Br)ccc1Br", "activity change, negative = inhibition": "-3.6% (inactive)"}, {"smiles": "Ic1ccccc1CNC1C2CCN(CC2)C1C(c1ccccc1)c1ccccc1", "note": "(stereo not given)", "Potency": "12.6 µM (active)"}, {"smiles": "CN1CCc2cc(O)cc3c2[C@H]1Cc1ccc(O)c(O)c1-3", "activity change, negative = inhibition": "-15% (inactive)"}, {"smiles": "C[C@H](N)CN1CCc2ccc(Br)cc21", "Potency": "15.8 µM (active)"}, {"smiles": "COc1ccc2[nH]cc(CCN)c2c1", "activity change, negative = inhibition": "-28.5% (inactive)"}, {"smiles": "CC(C)(C)c1cc(C=C(C#N)C#N)cc(C(C)(C)C)c1O", "Potency": "0.631 µM (active)"}, {"smiles": "C[N+]1(C)C2CCC1CC(OC(=O)c1c[nH]c3ccccc13)C2", "note": "(stereo not given)", "activity change, negative = inhibition": "7.16% (inactive)"}, {"smiles": "C[N+](C)(C)CCOC(=O)CBr", "activity change, negative = inhibition": "-6.63% (inactive)"}, {"smiles": "C[N+]1(C)CCN(c2ccccc2)CC1", "activity change, negative = inhibition": "-8.87% (inactive)"}, {"smiles": "CO[C@H]1CC=C2CCN3CCC4=C(CC(=O)OC4)[C@]23C1", "activity change, negative = inhibition": "-4.74% (inactive)"}, {"smiles": "CP(=O)(O)C1=CCNCC1", "activity change, negative = inhibition": "-5.79% (inactive)"}, {"smiles": "C=CCN1C[C@@H](C)N([C@H](c2ccc(C(=O)N(CC)CC)cc2)c2cccc(OC)c2)C[C@@H]1C", "activity change, negative = inhibition": "12.8% (inactive)"}, {"smiles": "CCCN1CCC[C@@H](c2cccc(O)c2)C1", "activity change, negative = inhibition": "-6.37% (inactive)"}, {"smiles": "c1ccc2cc(CC3=NCCN3)ccc2c1", "activity change, negative = inhibition": "-4.93% (inactive)"}, {"smiles": "C=CCN1CC[C@]23c4c5ccc(O)c4O[C@H]2/C(=N/NC(=O)c2ccccc2)CC[C@@]3(O)[C@H]1C5", "activity change, negative = inhibition": "-4.41% (inactive)"}, {"smiles": "CCCn1c(=O)c2[nH]c(C3CCCC3)nc2n(CCCOC(=O)c2ccc(S(=O)(=O)F)cc2)c1=O", "activity change, negative = inhibition": "3.15% (inactive)"}, {"smiles": "NC(C(=O)O)c1cc(=O)[nH]o1", "note": "(stereo not given)", "activity change, negative = inhibition": "-4.34% (inactive)"}, {"smiles": "COc1ccc2c(c1O)-c1cccc3c1[C@@H](C2)N(C)CC3", "activity change, negative = inhibition": "-28.6% (inactive)"}, {"smiles": "C[N+](C)(C)CC#CCN1CCCC1=O", "activity change, negative = inhibition": "8.63% (inactive)"}, {"smiles": "O=c1c2ccccc2[se]n1-c1ccccc1", "activity change, negative = inhibition": "-10.8% (inactive)"}, {"smiles": "CC(C)NP(=O)(NC(C)C)OP(=O)(NC(C)C)NC(C)C", "activity change, negative = inhibition": "-5.52% (inactive)"}, {"smiles": "CN(C(=O)Cc1ccc(Cl)c(Cl)c1)C(CN1CCCC1)c1cccc(OCC(=O)O)c1", "note": "(stereo not given)", "activity change, negative = inhibition": "-3.72% (inactive)"}, {"smiles": "Oc1ccc2c3c1O[C@H]1c4[nH]c5ccccc5c4C[C@@]4(O)C(C2)N(CC2CC2)CCC314", "note": "(stereo not given in full)", "Potency": "17.8 µM (active)"}, {"smiles": "CN1CCc2cccc(Cl)c2CC1", "activity change, negative = inhibition": "4.14% (inactive)"}, {"smiles": "CCCN(CCC)C1Cc2cc(OC)c(OC)cc2C1", "activity change, negative = inhibition": "11.9% (inactive)"}, {"smiles": "C=CCN1CC[C@]23c4c5ccc(O)c4O[C@@H]2/C(=N/N=C2\\CC[C@@]4(O)C6Cc7ccc(O)c8c7[C@@]4(CCN6CC=C)[C@@H]2O8)CC[C@@]3(O)C1C5", "Potency": "20 µM (active)"}, {"smiles": "CCNC(=O)[C@H]1O[C@@H](n2cnc3c(N)ncnc32)[C@H](O)[C@@H]1O", "activity change, negative = inhibition": "-16.6% (inactive)"}, {"smiles": "NC(=O)c1cc(N2CC2)c([N+](=O)[O-])cc1[N+](=O)[O-]", "activity change, negative = inhibition": "-20.2% (inactive)"}, {"smiles": "Clc1cc(I)cc(Cl)c1NC1=NCCN1", "activity change, negative = inhibition": "-7.38% (inactive)"}, {"smiles": "NCC(O)c1cc(O)c(O)cc1F", "note": "(stereo not given)", "activity change, negative = inhibition": "-4.93% (inactive)"}, {"smiles": "CCCC[N+]1(C)C2CC(OC(=O)[C@H](CO)c3ccccc3)CC1C1OC12", "note": "(stereo not given in full)", "activity change, negative = inhibition": "-18.5% (inactive)"}, {"smiles": "CN1CCC(c2c[nH]c3ccc(O)cc23)CC1", "activity change, negative = inhibition": "-2.53% (inactive)"}, {"smiles": "CCOC(=O)c1ncn2c1[C@@H]1CCCN1C(=O)c1cc(OC)ccc1-2", "activity change, negative = inhibition": "-16.3% (inactive)"}, {"smiles": "CCCN(CCC)CCc1ccc(O)c(O)c1", "activity change, negative = inhibition": "-14% (inactive)"}]}]}
